Results reported in PubChem BioAssay AID2073 (Sanford-Burnham Center for Chemical Genomics, 2009).
The whole screen tested about 290,000 compounds, of which about 570 (0.2%) were called active. About 1% were inconclusive and are not listed. The sample holds actives, similar compounds and a random draw of the others, so the mix is not that of the screen. No stated cut-off is given here; in the data, active means inhibition mostly above about 51% (no sharp cut-off); inconclusive means no clear call, values can overlap the other calls; inactive means mostly below about 53%.

Molecular target: Voltage-dependent N-type calcium channel subunit alpha-1B (Homo sapiens) (UniProt Q00975)
Experiment: disruptors of CaV2.2 binding to Mint1 – biochemical, HTRF (AID 2073)
Conditions: HTRF protein-protein interaction, Mint1-CaV2.2, at 20 µM, stronger effect = higher value
[1] = measured here: average of repeat tests

Chain of Voltage-dependent N-type calcium channel subunit alpha-1B (Homo sapiens) (Q00975 whole entry, looked up): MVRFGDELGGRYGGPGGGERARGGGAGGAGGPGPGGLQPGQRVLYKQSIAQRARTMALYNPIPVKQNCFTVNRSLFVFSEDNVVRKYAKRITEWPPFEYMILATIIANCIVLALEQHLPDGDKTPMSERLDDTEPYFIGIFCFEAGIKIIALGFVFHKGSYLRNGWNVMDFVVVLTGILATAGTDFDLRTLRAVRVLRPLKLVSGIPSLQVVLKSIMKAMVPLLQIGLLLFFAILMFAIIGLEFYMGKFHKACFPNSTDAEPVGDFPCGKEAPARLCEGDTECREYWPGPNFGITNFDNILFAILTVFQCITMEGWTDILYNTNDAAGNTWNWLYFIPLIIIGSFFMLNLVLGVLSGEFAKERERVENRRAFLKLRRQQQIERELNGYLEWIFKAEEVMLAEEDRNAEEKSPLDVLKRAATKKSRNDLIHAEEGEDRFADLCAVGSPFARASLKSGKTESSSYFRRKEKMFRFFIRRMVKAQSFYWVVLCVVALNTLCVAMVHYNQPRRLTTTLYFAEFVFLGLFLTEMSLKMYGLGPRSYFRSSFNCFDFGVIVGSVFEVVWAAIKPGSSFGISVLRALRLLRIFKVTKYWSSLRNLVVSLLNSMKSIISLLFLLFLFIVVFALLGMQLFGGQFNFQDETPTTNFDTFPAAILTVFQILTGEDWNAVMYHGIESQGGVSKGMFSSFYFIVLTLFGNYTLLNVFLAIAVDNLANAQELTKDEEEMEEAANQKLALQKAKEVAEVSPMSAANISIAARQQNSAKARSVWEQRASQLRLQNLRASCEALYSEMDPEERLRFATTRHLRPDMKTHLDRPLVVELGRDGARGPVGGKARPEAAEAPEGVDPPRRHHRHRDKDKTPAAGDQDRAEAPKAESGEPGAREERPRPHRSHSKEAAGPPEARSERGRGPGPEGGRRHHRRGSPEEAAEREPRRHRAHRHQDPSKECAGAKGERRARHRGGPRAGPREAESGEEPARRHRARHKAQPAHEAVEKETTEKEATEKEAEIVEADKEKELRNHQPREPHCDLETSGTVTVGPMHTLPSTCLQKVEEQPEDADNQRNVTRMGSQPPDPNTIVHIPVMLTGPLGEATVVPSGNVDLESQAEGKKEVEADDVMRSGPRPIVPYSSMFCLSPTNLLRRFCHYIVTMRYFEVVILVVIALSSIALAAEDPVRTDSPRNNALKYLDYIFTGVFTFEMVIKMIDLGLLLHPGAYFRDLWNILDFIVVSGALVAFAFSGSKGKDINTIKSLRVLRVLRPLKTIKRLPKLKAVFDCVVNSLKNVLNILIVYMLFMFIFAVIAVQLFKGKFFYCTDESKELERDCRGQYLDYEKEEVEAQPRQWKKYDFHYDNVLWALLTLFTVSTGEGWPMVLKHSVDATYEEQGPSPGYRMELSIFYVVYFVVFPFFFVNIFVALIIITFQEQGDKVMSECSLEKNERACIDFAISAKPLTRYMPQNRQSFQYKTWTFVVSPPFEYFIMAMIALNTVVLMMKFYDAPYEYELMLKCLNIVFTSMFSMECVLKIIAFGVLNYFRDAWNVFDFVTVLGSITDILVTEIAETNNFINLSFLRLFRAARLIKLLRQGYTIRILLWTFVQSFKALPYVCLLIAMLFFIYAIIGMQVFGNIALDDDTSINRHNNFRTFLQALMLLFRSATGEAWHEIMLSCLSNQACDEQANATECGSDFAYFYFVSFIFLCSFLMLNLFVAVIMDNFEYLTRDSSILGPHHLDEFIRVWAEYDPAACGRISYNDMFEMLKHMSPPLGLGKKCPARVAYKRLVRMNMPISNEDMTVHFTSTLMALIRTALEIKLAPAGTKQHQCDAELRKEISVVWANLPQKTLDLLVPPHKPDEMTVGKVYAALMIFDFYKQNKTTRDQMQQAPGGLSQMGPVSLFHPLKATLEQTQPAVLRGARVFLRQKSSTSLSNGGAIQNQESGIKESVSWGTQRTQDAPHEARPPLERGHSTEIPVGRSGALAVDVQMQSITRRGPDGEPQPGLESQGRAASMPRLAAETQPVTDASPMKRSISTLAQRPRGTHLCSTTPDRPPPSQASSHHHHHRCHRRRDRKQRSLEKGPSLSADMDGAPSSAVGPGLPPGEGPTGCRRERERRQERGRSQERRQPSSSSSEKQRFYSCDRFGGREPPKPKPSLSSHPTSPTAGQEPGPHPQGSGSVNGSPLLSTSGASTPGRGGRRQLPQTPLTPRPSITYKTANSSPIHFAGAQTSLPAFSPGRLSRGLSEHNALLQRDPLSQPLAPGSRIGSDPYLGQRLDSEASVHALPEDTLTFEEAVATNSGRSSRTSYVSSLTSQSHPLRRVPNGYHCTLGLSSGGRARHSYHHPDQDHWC

| Compound | inhibition | inhibition [1] |
| --- | --- | --- |
| Cc1ccc(NC(=O)Cn2c(C)cc(C)c(C#N)c2=O)c(Cl)c1 | 2.7% (inactive) | – |
| COc1ccc(-c2ccc(C(=O)O)o2)c([N+](=O)[O-])c1 | 59.6% (active) | – |
| COc1cc(C2CC(=O)N3CN(Cc4ccco4)CSC3=C2C#N)ccc1OCc1ccccc1 (stereo not given) | 84.8% (active) | – |
| CCOc1ccc(/C=N/NC(=O)CSc2n[nH]c(=O)[nH]c2=O)cc1OC | -0.5% (inactive) | – |
| COC(=O)c1c(NC(=O)COC(=O)c2ccccc2O)sc2c1CCCCC2 | -3% (inactive) | – |
| CCC(C)(C)n1nnnc1C(c1cc2ccc(OC)cc2[nH]c1=O)N1CCc2ccccc2C1 (stereo not given) | 56.9% (active) | – |
| O=C1CC(c2ccco2)Cc2nc(Nc3nc(-c4ccccc4)c4ccccc4n3)ncc21 (stereo not given) | 52.4% (active) | – |
| C[C@H]1c2cccc(O)c2C(O)=C2C(=O)[C@]3(O)C(O)=C(C(N)=O)C(=O)[C@@H](N(C)C)[C@@H]3[C@@H](O)[C@@H]21 | 13.4% (inactive) | – |
| CC(=O)c1ccc(N2CCN(C(=O)c3nn(C)c4c3CS(=O)(=O)c3ccccc3-4)CC2)cc1 | 9% (inactive) | – |
| COc1cccc(CNC(=O)CSc2nnc3c(n2)[nH]c2ccc(OC)cc23)c1 | 5.3% (inactive) | – |
| Cc1nonc1C1CCCN1Cc1cn[nH]c1-c1ccc2c(c1)OCO2 (stereo not given) | 6.8% (inactive) | – |
| CNC(=S)N(CCc1cccc(C)c1)Cc1cc2cc(OC)c(OC)cc2[nH]c1=O | 46.2% (inactive) | – |
| COc1cccc(-c2nc(NCc3cccnc3)c3ccccc3n2)c1O | 14.2% (inactive) | – |
| O=C1c2ccccc2C(=O)N1C/C=C/CN1C(=O)c2ccccc2C1=O | 0% (inactive) | – |
| Clc1ccc(N=c2ssnc2Cl)cc1 | -17.4% (inactive) | – |
| O=C(NN1C(=O)C2C(C1=O)C1C=CC2C12CC2)c1ccncc1 (stereo not given) | 6% (inactive) | – |
| CCOC(=O)CNc1nc(Cl)nc(N2CCCCC2)n1 | 6.2% (inactive) | – |
| COc1ccccc1CNc1cc(CSc2ccc(Cl)cc2)nc(C)n1 | -1.5% (inactive) | – |
| Nc1nc2c(s1)CCc1ccccc1-2 | -30.6% (inactive) | – |
| COc1ccc(N2CSC3=C(C#N)C(c4ccc(OC)c(OC)c4)CC(=O)N3C2)c(OC)c1 (stereo not given) | 91.4% (active) | – |
| CCOC(=O)c1ccc(N2C(=O)c3n[nH]c(-c4ccco4)c3C2c2ccc([N+](=O)[O-])cc2)cc1 (stereo not given) | 71.1% (active) | – |

| Compound | inhibition | inhibition [1] |
| --- | --- | --- |
| O=C(Nc1ncc2c(n1)CC(c1ccco1)CC2=O)c1ccccc1 (stereo not given) | 33.5% (inactive) | – |
| Nc1nc(N2CCN(c3ccccc3)CC2)n[nH]1 | -13.2% (inactive) | – |
| FC(F)(F)Oc1ccc(NC(=S)NCCCN2CCOCC2)cc1 | -16.9% (inactive) | – |
| C=C1CCC[C@]2(C)C[C@H]3OC(=O)C(CN(Cc4ccc(OC)c(OC)c4)CC(C)O)[C@H]3CC12 (stereo not given in full) | 6.9% (inactive) | – |
| Cc1ccc(N=C2CSC(=O)N2)cc1 | -2.7% (inactive) | – |
| Cc1ccc(NC(=S)c2ccccc2)cc1 | -6.4% (inactive) | – |
| O=[N+]([O-])c1ccc(Cl)c2c1C1C=CCC1C(c1ccccn1)N2 (stereo not given) | 79.5% (active) | – |
| Cc1ccc(N2C(=O)c3ccc(C(=O)O)cc3C2=O)cc1C | -1.3% (inactive) | – |
| CC1(C)CC(=O)C=C(NNC(=O)C2CCCCC2)C1 | 1.6% (inactive) | – |
| COc1cc(C2CC(=O)N3CN(c4ccccc4C)CSC3=C2C#N)cc(OC)c1OC (stereo not given) | 90.6% (inactive) | 32.6% |
| COc1cc(/C=C(\C#N)c2nc(-c3cc4ccccc4oc3=O)cs2)ccc1O | 23.3% (inactive) | – |
| CCOc1cc(C(c2c(C)[nH][nH]c2=O)c2c(C)[nH][nH]c2=O)cc(Br)c1OC | 5.6% (inactive) | – |
| COc1cc(/C=C(\C#N)c2nc3ccccc3s2)cc([N+](=O)[O-])c1O | 40.5% (inactive) | – |
| Cc1ccc(S(=O)(=O)c2cnc3cc(C)nn3c2N)cc1 | 9.4% (inactive) | – |
| COc1c(S(=O)(=O)NCCCn2ccnc2)ccc(Cl)c1Cl | -0.3% (inactive) | – |
| N#CC(C#N)=c1ccc2c(c1)N1C3=C(CCCC3)CC3CCCCC31N=2 (stereo not given) | -36.3% (inactive) | – |
| C=CCN1C(=O)c2cccc3c(N4CCCCC4)ccc(c23)C1=O | 53.2% (active) | – |
| Cc1cc2oc(=O)cc(CN3CCCCC3C)c2cc1C (stereo not given) | 2.6% (inactive) | – |
| COc1cc2ccccc2nn1 | 22.3% (inactive) | – |
| CCN(CC)S(=O)(=O)c1ccc(C(=O)Nc2ccc3c(c2)OCO3)cc1 | 9.9% (inactive) | – |
| COc1ccc(-c2noc(N3CCC(C(=O)Nc4ccccc4Cl)CC3)n2)cc1 | 1.9% (inactive) | – |

| Compound | inhibition | inhibition [1] |
| --- | --- | --- |
| C#CCOCCOCCOCCNc1nc(N2CCN(C(=O)C(Cc3ccc(O)cc3)n3cc(C(N)CC(C)C)nn3)CC2)nc(N2CCN(C(=O)C(Cc3cc4ccccc4[nH]3)n3cc(C(N)Cc4ccc(O)cc4)nn3)CC2)n1 (stereo not given) | 14.6% (inactive) | – |
| O=C(CCl)Nc1nc(-c2ccco2)c(-c2ccco2)s1 | 66% (active) | – |
| N#CC1=C2SCN(Cc3ccccc3)CN2C(=O)CC1c1ccccc1F (stereo not given) | 85.9% (inactive) | 29.1% |
| COc1ccc(CCNC(=O)CCN2C(=O)[C@@H]3Cc4ccccc4CN3C2=O)cc1 | -3.7% (inactive) | – |
| CCc1ccccc1N1CSC2=C(C#N)C(c3cc(OC)c(OC)cc3OC)CC(=O)N2C1 (stereo not given) | 75.6% (inactive) | 34.5% |
| CCOC(=O)C1CCN(C(=O)Nc2ccc3nccnc3c2)CC1 | 24.5% (inactive) | – |
| CN(C(=O)CC1C(=O)NCCN1Cc1ccccc1F)C1CCOCC1 (stereo not given) | 16.3% (inactive) | – |
| Cn1cc([N+](=O)[O-])c(C(=O)NCc2ccco2)n1 | -1.5% (inactive) | – |
| Cc1ncc(CO)c(/C=N/NC(=S)Nc2ccc(C(C)C)cc2)c1O | 16.5% (inactive) | – |
| COc1ccc(S(=O)(=O)Nc2ccccc2Cl)cc1NC(C)=O | 1.4% (inactive) | – |
| CC1Oc2ccccc2N(CC(=O)N2CCc3ccccc32)C1=O (stereo not given) | -10.9% (inactive) | – |
| Cc1ccc(C)c(N2CCN(C(=O)c3ccc4nc(-c5ccco5)c(-c5ccco5)nc4c3)CC2)c1 | 56.6% (inactive) | 15.5% |
| COc1ccc(CNC(=O)C(C)OC(=O)c2cccn2C)cc1 (stereo not given) | -0.9% (inactive) | – |
| O=C(COC(=O)c1ccc(O)cc1)Nc1cccc(S(=O)(=O)NC2=NCCCCC2)c1 | -9.8% (inactive) | – |
| O=C(O)/C=C/C(=O)NCc1csc2ccccc12 | -5% (inactive) | – |
| COc1cc2c(cc1NC(=S)NC(=O)/C=C/c1ccco1)oc1ccccc12 | 53.2% (active) | – |
| CN1CCN(S(=O)(=O)c2cccc(C(=O)Oc3ccccc3Cl)c2)CC1 | 14.6% (inactive) | – |
| O=C(N/N=C/c1ccc([N+](=O)[O-])o1)c1cn(-c2ccccc2)nc1-c1ccc(Cl)cc1 | 67.5% (active) | – |
| COc1ccc(Br)cc1C1CC(=O)N2CN(Cc3ccccc3)CSC2=C1C#N (stereo not given) | 93.2% (active) | – |
